# Assay outcomes (PubChem BioAssay)
# Hits are enriched below; roughly 2.8% of the tested compounds scored in any of these assays.
# Pol eta inh-1: inhibitors of human DNA polymerase eta; actives 1.2% (n = 390,000); Q9Y253; recombinant Pol eta, fluorescent DNA replication assay; AID 588591; Potency, µM (highest dose often 114 µM), actives largely listed as inhibitors
#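 Fluorescent replication assay: 50 nM final substrate added after a 15 min room-temperature compound preincubation with 10 nM enzyme. Signal taken at 0 min and again at 10 min.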
# PI5P4K alpha inh: blocks human PI5P4K alpha kinase activity; P48426; PI5P4Kalpha enzyme, ADP-Glo luminescence, 60 min; active compounds read low; max response, %; actives 1.2% (n = 330,000); AID 652105; active means max response of -50% or lower; inconclusive means between -30% and -50%; inactive means -30% or higher; further: value at the top dose of about 77 µM
# Target sequence (P48426 whole entry, looked up): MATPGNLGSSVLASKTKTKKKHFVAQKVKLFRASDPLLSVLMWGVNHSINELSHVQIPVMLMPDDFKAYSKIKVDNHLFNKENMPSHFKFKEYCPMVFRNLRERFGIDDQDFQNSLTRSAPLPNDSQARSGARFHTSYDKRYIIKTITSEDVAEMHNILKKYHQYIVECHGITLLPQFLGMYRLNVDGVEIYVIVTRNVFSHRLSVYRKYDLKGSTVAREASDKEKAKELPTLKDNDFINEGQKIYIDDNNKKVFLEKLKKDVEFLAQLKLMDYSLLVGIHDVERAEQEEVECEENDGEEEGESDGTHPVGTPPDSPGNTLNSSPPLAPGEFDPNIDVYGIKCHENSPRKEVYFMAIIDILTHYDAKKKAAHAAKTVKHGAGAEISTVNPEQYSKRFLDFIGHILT
#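 Quantitative HTS of the MLSMR library against PI5P4Kalpha with substrate. ATP added last at 5 microM final; room temperature, 60 minutes. Remaining ATP depleted, ADP converted and read as luminescence.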
# WRN helicase inh: blocks human WRN helicase; Q14191; WRN helicase unwinding, fluorescent forked duplex, kinetic; Potency, µM (doses to about 114 µM), usual class: inhibitors; actives 0.46% (n = 360,000); AID 651768; further: nearly all actives have a fitted effect of over 55% in size
#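 Fluorescence dequenching readout, ex 525 nm/em 598 nm, kinetic mode: forked duplex DNA (100 nM final) with adjacent fluorophore and quencher unwound by WRN (20 nM final) with 2 mM ATP. Compound preincubation 15 min, room temperature.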
# Pol iota inh: blocks human DNA polymerase iota activity; Pol iota fluorescent replication assay, 10 min; Potency, µM (series often up to 115 µM), usual class: inhibitors; actives 1% (n = 390,000); AID 588590
#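 Pol iota at 10 nM preincubated 15 min with compounds at room temperature; reaction started with fluorescent substrate, 50 nM final. Fluorescence read kinetically at 0 and 10 min; buffer-only wells as negative control.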
# Pol beta inh: inhibitors of human DNA polymerase beta; Potency, µM (titrated, usually from 114 µM), most hits filed as inhibitors; Pol beta primer extension/strand displacement, fluorescence kinetic; actives 1.3% (n = 340,000); P06746; AID 485314
#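 10 nM enzyme + cpd, 15 min RT; start with substrate 50 nM final; read 0 min and after 10 min RT. Corrected, normalized data; 4-parameter Hill curve fit.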
# Pol kappa inh-1: inhibitors of human DNA polymerase kappa | purified Pol kappa, fluorescent DNA synthesis assay, 10 min | Potency, µM (highest dose often 107 µM), most hits filed as inhibitors | actives 0.53% (n = 400,000) | AID 588579
#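 50 nM final substrate added after 15 min RT preincubation of 10 nM Pol kappa with compound; fluorescence read at 0 and 10 min.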
# GALK confirm: confirmation of human galactokinase (GALK) inhibitors | Potency, µM (doses to about 115 µM), most hits filed as inhibitors | actives 70% (n = 150) | purified GALK, Kinase-Glo ATP depletion luminescence | shares compounds with Pol eta inh-1 | AID 2015
# Redox cycling: counter-screen for GALK inhibitors: redox cycling H2O2 generation. Potency, µM (highest dose often 115 µM), usual class: inhibitors. actives 40% (n = 150). AID 2035. shares compounds with Pol eta inh-1. Phenol red-HRP H2O2 redox cycling, absorbance 600 nm
# HEK293 viability: counter-screen for GALK inhibitors: HEK293 cell cytotoxicity; shares compounds with Pol eta inh-1; HEK-293 viability, ATP luminescence (CellTiter-Glo), 24/48 h; Potency, µM (doses to about 46.1 µM), most hits filed as inhibitors; actives 10% (n = 170); AID 2547
# Pol kappa inh-2: confirmation of human DNA polymerase kappa inhibitors; shares compounds with Pol eta inh-1; purified Pol-kappa, fluorescent strand-displacement substrate; Potency, µM, actives largely listed as inhibitors; actives 76% (n = 920); AID 720501
# Pol eta inh-2: Pol eta (human) inhibition, cherry-pick confirmation. Potency, µM, hits mostly inhibitors. actives 64% (n = 2,600). shares compounds with Pol eta inh-1. Pol eta primer extension, TAMRA/BHQ fluorescence, 10 min
# Hits are given with their value; n = inactive; u = inconclusive; x = not tested or not shown; ! = not active in a repeat; [ ] = dose if it differs, or a comment. Unless noted, the call rests on the fitted dose curve; in most records, active means well fitted curve in the direction sought with a large enough effect; inconclusive means small, poorly fitted or top-dose-only effect, or another doubt; inactive means no such curve, though single readings can be large; an effect the other way counts as inactive or inconclusive.
SMILES,Pol eta inh-1,PI5P4K alpha inh,WRN helicase inh,Pol iota inh,Pol beta inh,Pol kappa inh-1,Pol kappa inh-2,Pol eta inh-2,others
CC(=O)Nc1ccc(NC2=C(Cl)C(=O)c3ccccc3C2=O)cc1,n,n,n[11.6 µM],n,n,n,x,x,
CCc1ccccc1NC(=O)CSc1nc(-c2ccccc2OC)nc2c1Cc1c(CO)cnc(C)c1O2,n,x,x,n,u,n,x,x,
CN(C)c1ccc(CNC(=O)C2CCCN(S(=O)(=O)c3ccc4c(ccn4C)c3)C2)cc1 (stereo not drawn),n,x,x,n,n,n,x,x,
O=C1C=C(N2CCN(c3ccccn3)CC2)C(=O)c2c(O)ccc(O)c21,n,n,u,n,x,n,x,x,
Cc1nc2ccccc2n2c(O)c(CC(=O)O)cc12,79µM,x,u,u,u,u,67,u,
COc1cccc(/C(C)=N/NC(=O)Cc2c(C)[nH][nH]c2=O)c1,n,n,n,n,n,n,x,x,
COc1cc2ccccc2cc1C(=O)NC(=S)Nc1ccc(C(=O)O)cc1,50µM,n,n[11.6 µM],n,n,n,x,u,
CN1C(=O)c2ccccc2NC(=O)[C@]12O[C@@H]2c1cccc(O)c1,11.2µM,n,n,u,44.7µM,39.8µM,x,37.9,
O=C(Nc1cc([N+](=O)[O-])ccc1O)c1ccc2c(c1)C(=O)N(Cc1ccco1)C2=O,32µM,u,u,40µM,n,50µM,x,u,
CSC1=NSC2=NC(=O)/C(=C\c3coc4ccccc4c3=O)C(=N)N12,13µM,-57,56µM,u,25µM,u,x,u,
CCOC(=O)c1ccc(NC2=CC(=O)C(=O)c3ccccc32)cc1,35µM,n,n,u,n,n,x,u,
Cc1nn(CC(=O)Nc2ccccc2F)c(=O)c2c(C)n(-c3ccc(Cl)cc3)nc12,n,x,x,n,n,n,x,x,
C=CCc1cccc2cc(C(=O)Nc3ccccc3C(=O)O)c(=O)oc12,44.7µM,-60.7,u,u,u,n,x,u,
Cc1nnc(NS(=O)(=O)c2ccc(N=Nc3ccc(N)nc3N)cc2)s1,20µM,u,u,16µM,x,79µM,x,48,
CNc1cncc(-c2cc(OC)c(OC)c(OC)c2)n1,x,n,n,x,x,x,x,x,
COc1cc(/C=C2\CCn3c2nc2cc(C(=O)O)ccc2c3=O)ccc1OC(F)F,u,u,n,n,n,n,x,x,
CCCN(CCC)S(=O)(=O)c1ccc2c(c1)N(CC(=O)NCc1ccc(F)cc1Cl)C(=O)CS2,n,x,x,n,n,n,x,x,
O=C1OC(C(=O)O)Cc2ccccc21 (stereo not drawn),n,x,n,n,n,n,x,x,GALK confirm=n;Redox cycling=n;HEK293 viability=n
CSc1ccccc1NC(=O)COc1ccc(Cl)cc1Cl,n,n,u,n,n,n,x,x,
Cc1ccc(N2NC(=O)/C(=C/c3ccc(-c4ccc(Cl)c(C(=O)O)c4)o3)C2=O)cc1,22µM,u,u,u,32µM,u,x,60,
COc1cc(-c2[nH]nc3c2C(c2ccoc2)C(C#N)=C(N)O3)cc(OC)c1OC (stereo not drawn),u,u,n,u,18µM,u,x,u,
CCOC(=O)C1CCN(C(=O)CCc2nc3sc4c(c3c(=O)[nH]2)CCCC4)CC1,22.4µM,u,n,28.2µM,x,u,x,u,
O=C(O)CCCC(=O)Nc1ccc(N2CCCC2)cc1,13µM,n,n,u,n,35µM,x,48,
N#C/C(=C(/O)c1cc2ccccc2o1)c1nc2ccccc2s1,n,n,n,n,n,n,x,x,GALK confirm=u;Redox cycling=n;HEK293 viability=n
O=c1ccc2[n+]([O-])c3ccc(O)cc3oc-2c1,n,n,n,25µM,63µM,u,24,x,
SMILES,Pol eta inh-1,PI5P4K alpha inh,WRN helicase inh,Pol iota inh,Pol beta inh,Pol kappa inh-1,Pol kappa inh-2,Pol eta inh-2,others
CCOCCCNc1nc(=S)[nH]c2cc(OC)c(OC)cc12,n,n,n,n,n,n,x,x,
CCc1ccc2occ(CC(=O)Nc3ccc(C)c(C)c3)c2c1,n,x,x,u,n,n,x,x,
COc1ccc(C(=O)COC(=O)C2CC3CCCC(C2)C3=O)cc1Br (stereo not drawn),n,n,n,n,x,n,x,x,
Cc1ccc2c(c1)N(CC(=O)Nc1c(C)cccc1C)C(=O)c1cccnc1O2,n,n,n,n,n,n,x,x,
Cc1csc(N/N=C/c2ccc(O)c([N+](=O)[O-])c2)n1,7.1µM,-75,u,13µM,25µM,22µM,x,38,
Cn1nc(-c2ccc(OCC(=O)Nc3ccccc3)cc2)c2ccccc2c1=O,n,n,n,n,n,n,x,x,
Cc1ccc2oc(-c3ccc(C)c(NC(=O)/C=C/c4ccco4)c3)nc2c1,u,x,x,u,n,n,x,x,
CC[N+](C)(C(=O)O)/C(=C\c1ccccc1)c1ccnc2ccccc12 (stereo not drawn),x,x,x,n,x,n,x,x,
Cn1nc(-c2ccc(OCC(=O)Nc3ccc(Cl)cc3)cc2)c2ccccc2c1=O,n,x,x,n,7.9µM,n,42,x,
COc1ccc(NC(=O)CN(c2cccc(C)c2C)S(=O)(=O)c2ccccc2)cc1OC,n,x,x,n,n,n,x,x,
Cc1c(Cl)cnc(NC(=O)COC(=O)c2ccncc2)c1Cl,25µM,u,u,50µM,x,n,u,x,
NC(=O)C(CC(=O)O)NC(=O)[C@@H]1CCOc2c(I)cc([N+](=O)[O-])cc2C(=O)N[C@@H](CO)C(=O)N[C@@H](Cc2ccc(O)cc2)C(=O)N1 (stereo partly drawn),20µM,n,n,u,n,35µM,x,30,
O=c1cc(-c2cc(O)c(O)c(O)c2)oc2cc(O)cc(O)c12,x,x,x,x,x,0.4µM,x,x,GALK confirm=42µM;Redox cycling=n;HEK293 viability=n
CCOC(=O)C1CCN(c2nc(C)cc(C)c2C#N)CC1,n,n,n,n,n,n,x,x,
CCCCNC(=O)C(=O)Nc1ccc2c(c1)N(S(=O)(=O)c1cccs1)CCC2,n,n,n,x,x,x,x,x,
CNC(=O)C1CCC(Cn2c(=O)c3sccc3n(CC(=O)NCc3ccc(C)cc3)c2=O)CC1 (stereo not drawn),n,x,x,n,n,n,x,x,
CCOc1cc(CNc2ccc(O)cc2)ccc1OCc1ccc(Cl)cc1,n,x,x,7.9µM,u,u,x,u,
